Several values for one entry are separate records, joined by “and”; a condition that tells them apart may be missing. Equal values may be shown once. Results filed as inconclusive are left out. Entries that show only a call come without a potency. Some structures have more than one record in an assay (separate samples or runs), and their calls can disagree. Activity calls are given as the source filed them. Unless noted, calls follow the shape of the dose curve; as a rule, active = well fitted curve in the direction sought with a large enough effect in the repeat runs; inconclusive = weak or mixed curves; inactive = no such curve, though single readings can be large; an effect the other way counts as inactive or inconclusive.
Legend:
[1] = qHTS assay to identify small molecule antagonists of the glucocorticoid receptor (GR) signaling pathway - cell viability counter screen (AID 720693); also: nearly all actives have a fitted effect of over 55% in size; also: potency is read from the fitted curve at half-maximal effect
[2] = qHTS assay for identifying genotoxic compounds that show differential cytotoxicity against isogenic chicken DT40 cell lines with known DNA damage response pathways - wild type cell line (AID 743012); also: nearly all actives have a fitted effect of over 60% in size; also: potency is read from the fitted curve at half-maximal effect
In short: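 CellTiter-Glo luminescence readout of viability in wild type DT40 cells after 40 h compound exposure at 37 C/5% CO2; 300 cells/well; reagent incubated 30 min at room temperature before reading.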

[3] = qHTS assay for identifying genotoxic compounds that show differential cytotoxicity against isogenic chicken DT40 cell lines with known DNA damage response pathways - Rev3 mutant cell line (AID 743014); also: nearly all actives have a fitted effect of over 55% in size; also: potency is read from the fitted curve at half-maximal effect
[4] = qHTS assay for identifying genotoxic compounds that show differential cytotoxicity against isogenic chicken DT40 cell lines with known DNA damage response pathways - Rad54/Ku70 mutant cell line (AID 743015); also: nearly all actives have a fitted effect of over 60% in size; also: potency is read from the fitted curve at half-maximal effect
[5] = qHTS assay to identify small molecule antagonists of the androgen receptor (AR) signaling pathway - cell viability counter screen (AID 743033; also: nearly all actives have a fitted effect of over 45% in size)
[6] = target: Androgen receptor (Homo sapiens) (UniProt P10275); test: qHTS assay to identify small molecule antagonists of the androgen receptor (AR) signaling pathway (AID 743035; active = well fitted inhibition curve with a large enough effect in the signal ratio in the repeat runs, not every such curve was filed as active; the % refers to the signal ratio)
Sequence of Androgen receptor (Homo sapiens) (P10275 whole entry, looked up): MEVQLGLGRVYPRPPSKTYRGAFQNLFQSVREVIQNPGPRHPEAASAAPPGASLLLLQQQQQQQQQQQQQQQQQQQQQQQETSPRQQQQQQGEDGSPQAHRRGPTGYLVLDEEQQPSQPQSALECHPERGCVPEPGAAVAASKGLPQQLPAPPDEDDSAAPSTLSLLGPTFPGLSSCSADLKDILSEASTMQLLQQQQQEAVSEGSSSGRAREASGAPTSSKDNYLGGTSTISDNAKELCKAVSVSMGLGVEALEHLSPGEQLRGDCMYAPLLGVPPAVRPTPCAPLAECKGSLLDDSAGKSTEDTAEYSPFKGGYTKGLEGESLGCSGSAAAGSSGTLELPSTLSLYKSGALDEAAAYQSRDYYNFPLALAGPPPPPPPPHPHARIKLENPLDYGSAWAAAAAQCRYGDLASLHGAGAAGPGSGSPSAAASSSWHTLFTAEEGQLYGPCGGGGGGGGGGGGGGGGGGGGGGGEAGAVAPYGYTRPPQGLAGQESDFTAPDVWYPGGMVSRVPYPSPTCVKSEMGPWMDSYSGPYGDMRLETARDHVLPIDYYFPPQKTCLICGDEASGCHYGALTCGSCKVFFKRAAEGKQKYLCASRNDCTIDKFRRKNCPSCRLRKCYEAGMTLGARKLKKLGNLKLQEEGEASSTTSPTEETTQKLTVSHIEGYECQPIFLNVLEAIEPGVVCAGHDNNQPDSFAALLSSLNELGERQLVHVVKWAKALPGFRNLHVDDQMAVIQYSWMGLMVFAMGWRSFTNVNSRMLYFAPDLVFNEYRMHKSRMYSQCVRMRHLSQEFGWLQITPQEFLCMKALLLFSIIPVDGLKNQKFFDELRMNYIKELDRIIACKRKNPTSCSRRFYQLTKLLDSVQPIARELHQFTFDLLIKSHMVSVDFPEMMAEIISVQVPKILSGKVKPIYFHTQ
In short: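 AR-bla HEK293 reporter cells; 4 h settle at 37C/5% CO2; compound + R1881 agonist, 16 h at 37C; LiveBLAzer B/G FRET substrate 2 h RT; fluorescence intensity read. qHTS format.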

[7] = target: Androgen receptor (Homo sapiens) (UniProt P10275); test: qHTS assay to identify small molecule agonists of the androgen receptor (AR) signaling pathway (AID 743036; active = well fitted activation curve with a large enough effect in the signal ratio in the repeat runs, with a control signal flat, not every such curve was filed as active; the % refers to the signal ratio)
In short: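 Activation was read as beta-lactamase FRET signal from LiveBLAzer B/G substrate, added for 2 h at room temperature. Before that, GeneBLAzer AR-UAS-bla GripTite (HEK293) cells had 16 h compound exposure at 37C.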

[8] = target: Androgen receptor (Homo sapiens) (UniProt P10275); test: qHTS assay to identify small molecule agonists of the androgen receptor (AR) signaling pathway using the MDA cell line (AID 743040; also: nearly all actives have a fitted effect of over 20% in size)
In short: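 Cell-based luciferase reporter: MDA-kb2, MMTV promoter (AR + GR response elements). 16 h compound exposure at 37C; ONE-Glo, 30 min RT, luminescence.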

[9] = qHTS assay to identify small molecule antagonists of the androgen receptor (AR) signaling pathway using the MDA cell line - cell viability counter screen (AID 743041; also: nearly all actives have a fitted effect of over 45% in size)
In short: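 In this qHTS counter assay, fluorescence intensity after CellTiter-Fluor addition indicated viability of MDA-kb2 AR-luc cells given compounds and R1881 for 16 h at 37C.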

[10] = target: Androgen receptor (Homo sapiens) (UniProt P10275); test: qHTS assay to identify small molecule antagonists of the androgen receptor (AR) signaling pathway using the MDA cell line (AID 743042; also: nearly all actives have a fitted effect of over 55% in size)
In short: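 MDA-kb2 cells (human breast carcinoma, stably carrying an MMTV-luciferase reporter responsive to AR and GR) were plated at 3,000 cells/well and preincubated 5 hr at 37C, then given compound plus R1881 agonist for 16 h. ONE-Glo luminescence was read.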

[11] = qHTS assay to identify small molecule antagonists of the thyroid receptor (TR) signaling pathway - cell viability counter screen (AID 743064); also: nearly all actives have a fitted effect of over 50% in size; also: potency is read from the fitted curve at half-maximal effect
In short: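 In-well cytotoxicity read by CellTiter-Fluor (30 min, 37 C) following 23.5 h exposure of GH3 cells bearing a TRE-luciferase sensor. Compounds were added alongside 1 nM (final) T3 to drive TR transactivation.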

[12] = qHTS assay to identify small molecule antagonists of the thyroid receptor (TR) signaling pathway (AID 743065); also: nearly all actives have a fitted effect of over 55% in size; also: potency is read from the fitted curve at half-maximal effect
In short: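 GH3.TRE-Luc rat pituitary cells carrying two TR response elements driving luciferase were plated for 4 h, given compound plus 1 nM T3 (final), and incubated 23.5 h at 37 C. ONE-Glo luminescence measured reporter inhibition; CellTiter-Fluor fluorescence tracked cytotoxicity.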

[13] = system: thyroid hormone receptor (rat, GH3 cells); test: qHTS assay to identify small molecule agonists of the thyroid receptor (TR) signaling pathway (AID 743066; calls by dose curve)
[14] = target: Estrogen receptor (Homo sapiens) (UniProt P03372); test: qHTS assay to identify small molecule antagonists of the estrogen receptor alpha (ER-alpha) signaling pathway (AID 743069; active = well fitted curve in the direction sought with a large enough effect in the signal ratio in the repeat runs, not every such curve was filed as active; the % refers to the signal ratio)
Sequence of Estrogen receptor (Homo sapiens) (P03372 whole entry, looked up): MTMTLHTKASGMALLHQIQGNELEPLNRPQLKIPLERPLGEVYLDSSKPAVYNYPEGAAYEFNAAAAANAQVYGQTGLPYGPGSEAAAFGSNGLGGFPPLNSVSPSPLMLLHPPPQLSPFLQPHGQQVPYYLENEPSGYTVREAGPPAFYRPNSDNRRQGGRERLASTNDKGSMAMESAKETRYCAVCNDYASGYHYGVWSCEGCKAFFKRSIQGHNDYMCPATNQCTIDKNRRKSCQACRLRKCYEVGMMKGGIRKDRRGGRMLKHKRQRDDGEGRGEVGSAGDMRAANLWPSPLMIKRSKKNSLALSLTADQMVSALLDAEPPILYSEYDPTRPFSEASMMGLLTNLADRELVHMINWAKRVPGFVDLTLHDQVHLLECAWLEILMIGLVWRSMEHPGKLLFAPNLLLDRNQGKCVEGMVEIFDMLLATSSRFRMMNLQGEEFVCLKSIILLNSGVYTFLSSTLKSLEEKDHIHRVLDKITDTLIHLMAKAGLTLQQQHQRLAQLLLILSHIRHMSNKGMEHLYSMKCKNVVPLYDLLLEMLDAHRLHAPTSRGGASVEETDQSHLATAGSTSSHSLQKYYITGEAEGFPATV
In short: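 A 17beta-estradiol challenge was applied right after compound transfer to ER-alpha-UAS-bla HEK293 cells previously kept in charcoal-stripped serum. Plates stood 18 hr at 37C and 5% CO2; fluorescence was read following 2 hr FRET substrate loading at room temperature.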

[15] = qHTS assay to identify small molecule antagonists of the estrogen receptor alpha (ER-alpha) signaling pathway - cell viability counter screen (AID 743074; calls by dose curve;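 also: HEK293 cells carrying ER-alpha-UAS-bla reporter stimulated with 17beta-estradiol; nearly all actives have a fitted effect of over 45% in size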)
[16] = target: Estrogen receptor (Homo sapiens) (UniProt P03372); test: qHTS assay to identify small molecule agonists of the estrogen receptor alpha (ER-alpha) signaling pathway (AID 743075; calls by dose curve;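 also: HEK293 GripTite cells with ER-alpha and UAS-driven beta-lactamase reporter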)
[17] = target: Estrogen receptor (Homo sapiens) (UniProt P03372); test: qHTS assay to identify small molecule agonists of the estrogen receptor alpha (ER-alpha) signaling pathway using the BG1 cell line (AID 743079); also: nearly all actives have a fitted effect of over 20% in size; also: potency is read from the fitted curve at half-maximal effect
[18] = qHTS assay to identify small molecule antagonists of the estrogen receptor alpha (ER-alpha) signaling pathway using the BG1 cell line (AID 743080; calls by dose curve;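 also: BG1 cells stimulated with 17beta-estradiol alongside compound; nearly all actives have a fitted effect of over 25% in size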; also: potency is read from the fitted curve at half-maximal effect)
In short: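 Endogenous full-length ER-alpha in BG1-Luc-4E2 cells drives a stably integrated 4×ERE luciferase gene; compounds were tested against 17beta-estradiol over 21.5 h, with luminescence and multiplexed viability fluorescence recorded.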

[19] = qHTS assay to identify small molecule antagonists of the estrogen receptor alpha (ER-alpha) signaling pathway using the BG1 cell line - cell viability counter screen (AID 743081);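 also: compound given together with 17beta-estradiol as the ER stimulus; series mostly up to about 70 µM; nearly all actives have a fitted effect of over 45% in size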
[20] = target: Aromatase (Homo sapiens) (UniProt P11511); test: qHTS assay to identify aromatase inhibitors (AID 743083); also: nearly all actives have a fitted effect of over 55% in size; also: potency is read from the fitted curve at half-maximal effect
Sequence of Aromatase (Homo sapiens) (P11511 whole entry, looked up): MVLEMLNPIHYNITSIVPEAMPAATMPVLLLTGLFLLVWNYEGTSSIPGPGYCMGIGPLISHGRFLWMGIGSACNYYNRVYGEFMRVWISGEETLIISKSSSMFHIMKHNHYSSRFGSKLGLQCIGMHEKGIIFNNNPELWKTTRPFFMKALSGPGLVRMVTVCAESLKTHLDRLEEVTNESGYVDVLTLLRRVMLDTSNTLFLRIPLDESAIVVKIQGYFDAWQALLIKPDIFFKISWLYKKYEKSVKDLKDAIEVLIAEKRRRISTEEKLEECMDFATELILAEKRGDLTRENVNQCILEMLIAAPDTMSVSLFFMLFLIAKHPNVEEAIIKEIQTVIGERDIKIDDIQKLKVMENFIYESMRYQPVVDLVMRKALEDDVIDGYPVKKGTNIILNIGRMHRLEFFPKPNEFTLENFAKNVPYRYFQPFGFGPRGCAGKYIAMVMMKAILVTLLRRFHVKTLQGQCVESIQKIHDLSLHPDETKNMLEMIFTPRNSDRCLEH

Compound	Potency [1]	Potency [2]	Potency [3]	Potency [4]	outcome [5]	Potency [6]	outcome [7]	Potency [8]	Potency [9]	Potency [10]	Potency [11]	Potency [12]	outcome [13]	Potency [14]	outcome [15]	Potency [16]	Potency [17]	Potency [18]	Potency [19]	Potency [20]
NC(=O)OCC(COC(N)=O)c1ccccc1	inactive	inactive	inactive	inactive	inactive	inactive	inactive	inactive	inactive	inactive	inactive	inactive	inactive	inactive	inactive	inactive	inactive	inactive	inactive	inactive
Cc1cccc(Nc2cc(Cl)nc(SCC(=O)O)n2)c1C	inactive	inactive	inactive	inactive	inactive	inactive	–	inactive	inactive	inactive	inactive	inactive	inactive	inactive	inactive	inactive	inactive	–	inactive	inactive
Oc1cccc(O)c1	inactive	inactive	inactive	inactive	inactive	–	–	–	inactive	–	inactive	inactive	inactive	inactive	inactive	inactive	inactive	–	inactive	inactive
CC(C)(C)CC(C)(C)c1ccc(O)c(-n2nc3ccccc3n2)c1	49.7 µM (active)	inactive	inactive	inactive	inactive	–	–	–	inactive	–	26.6 µM (active) and 30.6 µM (active)	21.1 µM (active) and 62 µM (active) and 27.3 µM (active)	inactive	inactive	inactive	inactive	inactive	inactive and 61.1 µM (active)	inactive	inactive
N[C@@H](Cc1c[nH]c2ccc(O)cc12)C(=O)O	inactive	inactive	inactive	inactive	inactive	–	–	–	inactive	–	inactive	inactive	inactive	inactive	inactive	inactive	inactive	inactive	inactive	inactive
CC(O)COc1ccccc1 (configuration not stated)	inactive	inactive	inactive	inactive	inactive	inactive	inactive	inactive	inactive	inactive	inactive	inactive	inactive	–	inactive	–	–	–	inactive	inactive
COC(=O)C1CCC(C(=O)OC)CC1 (configuration not stated)	inactive	inactive	inactive	inactive	inactive	–	–	–	inactive	–	inactive	inactive	inactive	inactive	inactive	inactive	inactive	–	inactive	inactive
C[C@]12CC[C@@H]3c4ccc(O)cc4C[C@@H](CCCCCCCCCS(=O)CCCC(F)(F)C(F)(F)F)[C@H]3[C@@H]1CC[C@@H]2O (some centres not stated)	inactive	8.41 µM (active)	11.9 µM (active) and inactive	6.68 µM (active)	inactive	inactive	inactive	inactive	inactive	inactive	–	4.2 nM (active) and 0.7 nM (active)	inactive	–	inactive	–	–	–	inactive	59.6 nM (active) and 15.3 nM (active)
CCCCCCCCCCCCCC(=O)OC(C)C	inactive	inactive	inactive	inactive	inactive	inactive	inactive	inactive	inactive	inactive	inactive	inactive	inactive	inactive	inactive	inactive	29.8 µM (active) and inactive	inactive	inactive	inactive
C1CNCCN1	inactive	inactive	inactive and 62.9 µM (active)	inactive and 62.9 µM (active)	inactive	–	–	–	inactive	–	inactive	inactive	inactive	inactive	inactive	inactive	inactive and 68 µM (active)	inactive	inactive	inactive
C[C@]12C=CC(=O)C=C1CC[C@@H]1[C@@H]2C(=O)C[C@@]2(C)[C@H]1CC[C@]2(O)C(=O)CO	inactive	inactive	inactive and 4.86 µM (active)	inactive	inactive	–	–	–	inactive	–	inactive	inactive	inactive	inactive	inactive	inactive	inactive and 54.5 µM (active)	–	inactive	inactive
CC(C)=CCC/C(C)=C/CO	inactive	inactive	inactive	inactive	inactive	–	inactive	–	inactive	–	inactive	inactive	inactive	–	inactive	–	–	–	inactive	–
O=C(O)CCCCC1CCSS1 (configuration not stated)	inactive	inactive	inactive	inactive	inactive	–	–	–	inactive	–	inactive	inactive	inactive	inactive	inactive	inactive	inactive	inactive	inactive	inactive
O=C1OC(c2ccc(O)cc2)(c2ccc(O)cc2)c2ccccc21	inactive	38.3 µM (active)	17.1 µM (active)	27.1 µM (active)	inactive	–	inactive	inactive	inactive	inactive	–	–	–	–	inactive	–	–	–	inactive	inactive

Source: PubChem BioAssay (Tox21)
